A short description of test [1]: P-glycoprotein substrates identified in KB-8-5-11 adenocarcinoma cell line, qHTS therapeutic library screen (AID 1346987). Also: potency is read from the fitted curve at half-maximal effect; nearly all actives have a fitted effect of over 65% in size. Put shortly: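 KB-8-5-11: colchicine-selected sub-line of KB-3-1 over-expressing P-gp; assay medium lacked colchicine. 72 h drug exposure at 37 degree C, CellTiter-Glo.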
The subject of test [2] is Zika virus NS2B-NS3 protease (linked construct). Kind of test: Primary screen NINDS Rhodamine qHTS for Zika virus inhibitors (AID 1347160). Also: nearly all actives have a fitted effect of over 55% in size. The essentials:
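In 10 mM Tris-HCl pH 8.0 containing 0.01% Tween 20, linked NS2B-NS3 protease (25 nM final) is exposed to test compounds for 15 min. Cleavage of 1.5 microM Rhodamine110 substrate is tracked by fluorescence over 15 min.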
(In general: qHTS replaces the single test concentration by a dilution series.)

Test [3] has as its target Calcium and integrin-binding protein 1 (Homo sapiens) (UniProt Q99828). Kind of test: Primary qHTS for Identification of Calcium Integrin Binding Protein 1 (CIB1) Competitor (AID 1508620). Also: top concentration of the series differs between compounds. Put shortly: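 Fluorescence polarization competition: GST-tagged CIB1 (1 uM final) preincubated with compound 15 min at room temperature, then FITC-labelled alphaIIb peptide (100 nM final) added. After 15 min at room temperature, polarization read at Ex 480/Em 540.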

The nature of test [4]: Primary qHTS for inhibitors of nuclear receptor binding SET domain protein 2 (NSD2) in an isogenic RCH-ACV NSD2 p.E1099K mutant (9B) (AID 1645876). Also: nearly all actives have a fitted effect of over 70% in size. Also: potency is read from the fitted curve at half-maximal effect.
The nature of test [5]: Primary qHTS for inhibitors of nuclear receptor binding SET domain protein 2 (NSD2) in an RCH-ACV wild type WT cells (2C) (AID 1645877). Also: nearly all actives have a fitted effect of over 70% in size. Also: potency is read from the fitted curve at half-maximal effect.
Test [6] addresses Glutathione peroxidase 1 (Homo sapiens) (UniProt P07203). Description: Primary qHTS Assay for Inhibitors of Recombinant Selenoprotein Glutathione Peroxidase 1 (GPX1) (AID 1845191). Also: nearly all actives have a fitted effect of over 65% in size. Also: potency is read from the fitted curve at half-maximal effect. Put shortly: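 GR-coupled assay: compounds preincubated 30 min at room temperature with GPX1, then reaction started with CHP; final 10 nM GPX1, 1 mM GSH, 0.5 mM CHP, 0.5 mM NADPH, 100 nM GR, 0.01% BSA, pH 7.5 Tris buffer. NADPH fluorescence (340/450 nm) read at 0 and 15 min.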

Test [7] addresses Phospholipid hydroperoxide glutathione peroxidase GPX4 (Homo sapiens) (UniProt P36969). Description: Primary qHTS Assay for Inhibitors of Recombinant Selenoprotein Glutathione Peroxidase 4 (GPX4) (AID 1845192). Also: nearly all actives have a fitted effect of over 65% in size. Also: potency is read from the fitted curve at half-maximal effect. The conditions noted are these: outcome: dose series up to 50 µM unless noted. Put shortly:
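GR-coupled assay: recombinant GPX4 preincubated 30 min with compound at room temperature; final 200 nM GPX4, 1 mM GSH, 0.5 mM cumene hydroperoxide, 0.5 mM NADPH, 100 nM GR, 0.01% BSA, pH 7.5 Tris. NADPH fluorescence (340/450 nm) read at 0 and 15 min.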

Test [8] deals with Luciferin 4-monooxygenase (Photinus pyralis) (UniProt P08659). Description: Primary firefly luciferase (FLuc) qHTS assay for identification of artifact compounds. (AID 1845220). Also: nearly all actives have a fitted effect of over 60% in size. The essentials:
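Enzymatic FLuc inhibition assay: compounds pre-exposed to luciferin/ATP (10 uM each) for 15 min, then purified P. pyralis enzyme at 10 nM added. Read-out: luminescence at 5 min.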

Test [9] can be described thus: Primary fluorescence-based thiol-reactive (MSTI) qHTS assay for identification of artifact compounds. (AID 1845221).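 Also: thiol-reactive compounds lower the probe fluorescence signal; nearly all actives have a fitted effect of over 65% in size.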 The essentials:
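Curve-fitted percent inhibition (4-parameter Hill) derived from fluorescence, Ex 525/Em 598 nm, scaled with Acetyl-MSTI and MSTI; 1 h incubation at room temperature.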

The subject of test [10] is Nanoluciferase (engineered Oplophorus gracilirostris luciferase). Kind of test: Primary Nanoluciferase (NLuc) qHTS assay for identification of artifact compounds. (AID 1845222).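 Also: NLuc secreted into diluted conditioned medium of S16 cells.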 Put shortly:
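S16 cell supernatant NLuc, 1:55; cpds qHTS; 15 min RT dark; Nano-Glo substrate 1:100, 5 min; luminescence; Hill fit of % inhibition.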

The next test concerns C33A. Description: Primary qHTS to identify gynecologic anti-cancer compounds using libraries of approved drugs and bioactive compounds (AID 1345084). Also: nearly all actives have a fitted effect of over 55% in size. The settings on record: Gynecologic cancer cell panel viability, ATPlite luminescence, 48 h; series mostly up to 57.5 µM. The essentials:
(§1)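 Cytotoxicity screen measuring ATP content by luciferase luminescence. Each compound is applied at five concentrations for 48 h at 37 C with 5% CO2.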

The test system of a further test is CASKI. The description is as above. The settings on record: Gynecologic cancer cell panel viability, ATPlite luminescence, 48 h; series mostly up to 57.5 µM. Put shortly: as §1
(In general: In ATP-based viability assays light output follows the ATP content of the culture.)

For the next test, the system named is Es-2. The description is as above. The conditions noted are these: Gynecologic cancer cell panel viability, ATPlite luminescence, 48 h; series mostly up to 57.5 µM. Put shortly: as §1
A further test has as its system HeLa. The test is described as above. The conditions noted are these: Gynecologic cancer cell panel viability, ATPlite luminescence, 48 h; series mostly up to 57.5 µM. Put shortly:
as §1

In another test the test system is Hek293T. The test is described as above. The settings on record: Gynecologic cancer cell panel viability, ATPlite luminescence, 48 h, control line for the selectivity index; series mostly up to 57.5 µM. The essentials: as §1
The next test deals with JEG-3. The description is as above. The settings on record: Gynecologic cancer cell panel viability, ATPlite luminescence, 48 h; series mostly up to 57.5 µM. Put shortly: as §1
Another test has as its system OV90. Described as above. The settings on record: Gynecologic cancer cell panel viability, ATPlite luminescence, 48 h; series mostly up to 57.5 µM. Put shortly:
as §1

In a further test the test system is Tov112D. The description is as above. The conditions noted are these: Gynecologic cancer cell panel viability, ATPlite luminescence, 48 h; series mostly up to 57.5 µM. The essentials: as §1
The test system of test [11] is Zika virus NS2B-NS3 protease (unlinked complex). Description: Primary screen GU Rhodamine qHTS for Zika virus inhibitors: Unlinked NS2B-NS3 protease assay (AID 1347159). Also: nearly all actives have a fitted effect of over 60% in size. Put shortly:
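Percent inhibition derives from the 15-min fluorescence change (ex 480, em 540 nm), normalized to no-enzyme and no-inhibitor wells. Reactions contained 25 nM NS2B-NS3 complex and 1.5 microM substrate in 10 mM Tris-HCl pH 8.0.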

Results filed as inconclusive are left out. The source made the active and inactive calls. Calls follow the shape of the dose curve; as a rule, active = well fitted curve in the direction sought with a large enough effect; inconclusive = small, poorly fitted or top-dose-only effect, or another doubt; inactive = no such curve, though single readings can be large; an effect the other way counts as inactive or inconclusive.

Glutathione peroxidase 1 (Homo sapiens), sequence (P07203 whole entry, looked up): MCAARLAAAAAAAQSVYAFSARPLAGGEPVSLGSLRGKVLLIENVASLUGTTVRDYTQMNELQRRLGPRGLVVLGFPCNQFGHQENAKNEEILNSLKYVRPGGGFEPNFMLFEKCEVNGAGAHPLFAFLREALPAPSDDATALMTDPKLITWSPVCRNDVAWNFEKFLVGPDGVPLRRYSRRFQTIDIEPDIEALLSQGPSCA
Calcium and integrin-binding protein 1 (Homo sapiens), sequence (Q99828 whole entry, looked up): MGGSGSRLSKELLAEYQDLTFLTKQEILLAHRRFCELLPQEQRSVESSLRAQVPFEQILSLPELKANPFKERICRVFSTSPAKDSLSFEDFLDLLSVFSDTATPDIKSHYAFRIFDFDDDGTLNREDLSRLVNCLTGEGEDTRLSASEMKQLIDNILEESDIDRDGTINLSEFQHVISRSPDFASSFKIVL
Phospholipid hydroperoxide glutathione peroxidase GPX4 (Homo sapiens), sequence (P36969 whole entry, looked up): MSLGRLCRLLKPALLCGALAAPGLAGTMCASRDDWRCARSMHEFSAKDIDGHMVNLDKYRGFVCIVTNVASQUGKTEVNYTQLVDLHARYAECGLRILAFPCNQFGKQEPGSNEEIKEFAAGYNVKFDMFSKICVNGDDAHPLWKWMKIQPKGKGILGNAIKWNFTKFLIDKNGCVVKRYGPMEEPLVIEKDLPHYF

For `Fc1ccccc1CNCc1ccc(-c2ccnc3[nH]ccc23)cc1`, the Potency was 11.6 µM (active) in test [1]; 16.3 µM (active) in test [4]; 11.5 µM (active) in test [5]; 25.5 µM (active) in [6]; 16.1 µM (active) in [7]. The Potency entry (in test [2]; in test [8]; in [9]; in test [10]; in the test with C33A; in the test with CASKI) was “inactive” in each case. In addition, the Potency result in the test with Es-2, in the test on HeLa, with Hek293T, with JEG-3, in the test with OV90 and in the test with Tov112D was “inactive” in each case. In addition, the outcome in [3] was inactive.

Take `CC1(C)SC2C(NC(=O)[C@H](C(=O)O)c3ccsc3)C(=O)N2C1C(=O)O` (stereo partly specified): the Potency result in [11], in test [2], in test [4], in test [5], in test [7] and in test [8] was “inactive” each time. Besides, the Potency result (in [9]; in [10]; in the test on C33A; in the test with CASKI; in the test on Es-2; in the test on HeLa) was “inactive” throughout. In addition, the Potency result in the test on Hek293T, with JEG-3, with OV90 and in the test with Tov112D was “inactive” throughout. The result in test [3] was inactive.

`CN[C@@H]1[C@@H](O)[C@@H](O[C@@H]2[C@@H](O)[C@H](O[C@H]3O[C@@H]([C@@H](C)NC)CC[C@H]3N)[C@@H](N)C[C@H]2N)OC[C@]1(C)O`: the Potency result in [11], in test [2], in test [4], in test [5], in test [7] and in test [8] was “inactive” each time. For the same molecule, the Potency entry (in test [10]; in the test with C33A; in the test with CASKI; in the test on Es-2; in the test with HeLa; with Hek293T) was “inactive” in each case. The Potency result in the test on JEG-3, in the test with OV90 and with Tov112D was “inactive” throughout.

In the case of `COc1ccc(NS(=O)(=O)c2sc3ccc(Cl)cc3c2C)cc1N1CCNCC1`, the Potency entry (in [11]; in test [2]; in test [6]; in test [7]; in [8]; in the test with C33A) was “inactive” in each case. The Potency entry in the test on CASKI, with Es-2, in the test with HeLa, with Hek293T, with JEG-3 and in the test with OV90 was “inactive” each time. Further, in the test with Tov112D, the Potency entry was “inactive”. In addition, the result in test [3] was inactive. For the same molecule, the results for the Potency in test [4] and in [5] were 20.5 µM (active) and 12.9 µM (active), respectively.

Take `Clc1ccccc1CNCC1CCC(CNCc2ccccc2Cl)CC1` (stereo unspecified): the Potency result (in [2]; in [6]; in test [7]; in test [8]; in test [9]; in the test on C33A) was “inactive” each time. The Potency entry in the test with CASKI, in the test on HeLa, in the test on Hek293T and in the test with OV90 was “inactive” each time. For the same molecule, the outcome in test [3] was inactive. The Potency in [4] was 18.3 µM (active); in test [5], 20.5 µM (active).

For the molecule `CCOC(=O)c1cnn(-c2ccc(NC(=O)C(Cl)=C(Cl)Cl)cc2)c1C(F)(F)F`, the Potency result in test [2], in test [6], in test [7], in [8], in [9] and in test [10] was “inactive” throughout. Also, the Potency result in the test with Es-2, with HeLa and with Hek293T was “inactive” in each case. The outcome in test [3] was inactive. The Potency was 11.5 µM (active) in [4] and 6.49 µM (active) in test [5].
